Data: PubChem BioAssay AID504900 (The Scripps Research Institute Molecular Screening Center, 2011)
The list shows a part of the results. Values without a mark were called inactive. Active and inactive are the calls of the source. No stated cut-off is given here; in the data, active means inhibition above about 32%; inactive means the rest.

Target: Mu-type opioid receptor (Homo sapiens) + Delta-type opioid receptor (Homo sapiens) (UniProt P35372+P41143)
Test: inverse agonists of MOR-DOR heterodimerization, confirmation, cell-based, luminescence (AID 504900);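 further: 0% = cells with DMSO and 100% = wells lacking cells with DMSO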
Conditions: cells expressing OPRM1/OPRD1 heterodimer, at 9.3 µM, stronger effect = higher value

Mu-type opioid receptor (Homo sapiens) + Delta-type opioid receptor (Homo sapiens), sequence (P35372 whole entry, looked up): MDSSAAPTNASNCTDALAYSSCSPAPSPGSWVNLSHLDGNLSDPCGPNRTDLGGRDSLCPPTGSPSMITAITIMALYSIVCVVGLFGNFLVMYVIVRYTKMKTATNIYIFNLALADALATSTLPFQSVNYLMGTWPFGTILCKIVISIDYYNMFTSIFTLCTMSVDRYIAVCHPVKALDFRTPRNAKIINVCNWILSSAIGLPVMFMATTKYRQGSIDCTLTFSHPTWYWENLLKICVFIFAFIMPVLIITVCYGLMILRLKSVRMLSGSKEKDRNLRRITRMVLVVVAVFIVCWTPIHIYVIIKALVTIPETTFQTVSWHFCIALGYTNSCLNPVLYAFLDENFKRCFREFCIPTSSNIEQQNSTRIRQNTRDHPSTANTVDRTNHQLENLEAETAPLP
Mu-type opioid receptor (Homo sapiens) + Delta-type opioid receptor (Homo sapiens), sequence (P41143 whole entry, looked up): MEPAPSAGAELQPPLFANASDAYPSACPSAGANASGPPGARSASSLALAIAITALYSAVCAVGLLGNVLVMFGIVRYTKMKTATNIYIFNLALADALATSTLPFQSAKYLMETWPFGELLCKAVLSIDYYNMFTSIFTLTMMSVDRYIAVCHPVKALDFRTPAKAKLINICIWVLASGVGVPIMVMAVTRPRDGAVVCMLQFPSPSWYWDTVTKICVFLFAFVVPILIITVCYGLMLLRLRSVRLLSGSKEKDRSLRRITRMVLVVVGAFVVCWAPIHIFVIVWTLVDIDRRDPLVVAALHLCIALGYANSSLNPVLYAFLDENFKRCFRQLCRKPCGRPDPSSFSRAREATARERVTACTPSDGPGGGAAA

SMILES | inhibition
Cc1cccc2c1N(CC(=O)OC(C)C)C(=O)C2=O | -138%
C=CCn1c(N)c(C(=O)OCC(C)C)c2nc3ccccc3nc21 | 14.8%
COC(=O)Cc1c(-c2[nH]c3ccccc3c2CC(=O)OC)[nH]c2ccccc12 | -123%
Cc1ccc(C(=O)CNc2ccc(F)cc2)cc1 | -20%
N#CC1=C(N)C(C#N)(C#N)[C@H](c2ccsc2)[C@H]2COCC=C12 | -0.3%
O=C1C(=O)N(CC2COc3ccccc3O2)c2ccccc21 (centres undefined) | 15.2%
Cc1ccc(NNC(=O)c2cccs2)cc1Cl | -17.7%
Cc1cccc(N=Nc2c(O)[nH]c3ccc(F)cc23)c1 | 20.6%
CC(C)OC(=O)CN1C(=O)C(=O)c2ccccc21 | -355%
CN(c1ccccc1)S(=O)(=O)c1ccc(NC(=O)COc2ccccc2)cc1 | -21.8%
CSCCC(NC(=O)COc1ccccc1)C(=O)OCC(=O)c1cc2ccccc2o1 (centres undefined) | 37.5% (active)
CCCCC(=O)NNC(=S)NC(=O)C(c1ccccc1)c1ccccc1 | -427%
CCOC(=O)CN1C(=O)C(O)(CC(=O)c2ccccn2)c2ccccc21 (centres undefined) | 24.7%
O=[N+]([O-])/C=C/c1ccc2c(ccn2Cc2ccccc2)c1 | -234%
O=C(CCl)NNc1cccc(Cl)n1 | 69.8% (active)
O=C1C(=O)N(c2ccccc2)c2ccccc21 | -11.8%
CN(O)C(=S)c1ccccc1 | 16.7%
CN(C)/C=C1/Nc2ccccc2C1=O | -27.4%
Cc1cccc(C)c1NC(=O)C(Cl)C(=O)c1ccccc1 (centres undefined) | -42.6%
Cc1ccc2c(c1)C(O)(CC(=O)c1cccnc1)C(=O)N2 (centres undefined) | 22.7%
CCOC(=O)CN1C(=O)C(=O)c2cc(C)ccc21 | -25.7%
COc1cc(NS(=O)(=O)c2ccc3ccccc3c2)c2ncccc2c1 | -82.7%
Oc1ccc(N=Nc2nccs2)c(O)c1 | 12.6%
CCOc1ccc(NC(=O)c2cccc3c2C(=O)N(CC2CCCO2)C3)cc1 (centres undefined) | -4.18%
